Many of the other results were omitted from the sample, so hits are more common in it than they were.
Giardia FBPA inh = Giardia lamblia aldolase inhibition; A8B2U2; purified Giardia FBPA; Potency, µM (series often up to 59.6 µM), most hits filed as inhibitors; 290,000 compounds, 0.71% hits; AID 2451; further: nearly all actives have a fitted effect of over 55% in size
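Giardia FBPA (40 nM reagent) was preincubated 10 min at RT with compound (up to 57.5 uM final), then substrate plus GAPDH/TPI/NAD/arsenate coupling system with diaphorase/resazurin was added; resorufin fluorescence (525/598 nm) was read after 20 min.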
RE007 growth inh = less growth of the S. pombe RE007 Vpr strain. S. pombe RE007 Vpr strain, BacTiter-Glo ATP luminescence, 24 h. Potency, µM (series often up to 92.2 µM), actives largely listed as inhibitors. 360,000 compounds, 0.21% hits. AID 651644; active means well fitted falling curve with a large enough effect; inconclusive means small, poorly fitted or top-dose-only effect; inactive means no such curve, though single readings can be large or run the other way; further: nearly all actives have a fitted effect of over 50% in size
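Fission yeast strain RE007, carrying one chromosomally integrated HIV-1 vpr copy, was seeded at OD 0.01 in PMG+AL medium with 23 nL pinned compound. After 24 h at 30 °C and 99% humidity, viability was read by BacTiter-Glo luminescence.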
LmPK inhibitor = blocks Leishmania mexicana pyruvate kinase activity | 290,000 compounds, 0.37% hits | purified LmPK, Kinase-Glo ATP luminescence, 1 h | Q27686 | AID 1721 | Potency, µM (top dose mostly 57.5 µM), hits mostly inhibitors
Target sequence (Q27686 whole entry, looked up): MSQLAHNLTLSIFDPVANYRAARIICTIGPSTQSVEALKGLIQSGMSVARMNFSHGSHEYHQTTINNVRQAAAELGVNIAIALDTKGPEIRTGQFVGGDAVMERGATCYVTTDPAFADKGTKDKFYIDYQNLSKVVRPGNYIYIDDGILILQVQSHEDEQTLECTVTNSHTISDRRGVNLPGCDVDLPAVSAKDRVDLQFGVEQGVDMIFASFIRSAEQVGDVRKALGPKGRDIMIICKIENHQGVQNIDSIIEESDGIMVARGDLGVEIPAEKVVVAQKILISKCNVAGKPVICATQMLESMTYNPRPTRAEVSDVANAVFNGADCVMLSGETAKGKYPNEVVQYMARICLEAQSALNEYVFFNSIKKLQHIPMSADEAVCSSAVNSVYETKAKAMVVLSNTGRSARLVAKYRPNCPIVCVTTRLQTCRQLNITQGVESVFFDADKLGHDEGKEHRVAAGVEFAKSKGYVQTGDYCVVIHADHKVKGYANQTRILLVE
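Purified LmPK (0.1 nM) converted ADP (0.1 mM) to ATP with PEP (0.5 mM) in imidazole buffer pH 7.2 with KCl and MgCl2, 1 h at room temperature. ATP was read by Kinase-Glo luminescence; data normalized to uninhibited and no-enzyme controls.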
Shiga toxin inh = Shiga toxin inhibition; Vero cells, Shiga toxin protein synthesis inhibition reporter; inhibition, % at 38.7 µM; 290,000 compounds, 9.2% hits; in the data active means inhibition mostly above about 28%, no sharp cut-off; inactive means mostly below about 43%
CHX counter = affects cycloheximide protein synthesis inhibition readout, counter-screen; cell reporter, cycloheximide protein synthesis inhibition counterscreen; max response, %; 300,000 compounds, 12% hits; in the data active means max response mostly above about 13%, no sharp cut-off; inactive means mostly below about 14%; further: read at 38.3 µM for the half of the compounds with a filed dose
TbPYK inhibitor = T. brucei pyruvate kinase inhibition | Q57TT1 | TbPYK enzyme, Kinase-Glo Plus ATP luminescence, 45 min | Potency, µM (top dose mostly 76.8 µM), actives largely listed as inhibitors | 410,000 compounds, 0.12% hits | AID 624173; further: nearly all actives have a fitted effect of over 50% in size
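Assay buffer: 50 mM TEA pH 7.2, 100 mM KCl, 10 mM MgCl2, 0.05% BSA, 0.01% Tween-20. Pyruvate kinase from T. brucei plus substrate met compound, then ADP (130 uM final). Luminescence was read post 45 min RT.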
Large screens that a line does not name were inactive. Unless noted, the call rests on the fitted dose curve; in most records, active means well fitted curve in the direction sought with a large enough effect; inconclusive means small, poorly fitted or top-dose-only effect, or another doubt; inactive means no such curve, though single readings can be large; an effect the other way counts as inactive or inconclusive.

Cc1ccc(N2CC(NC(=O)C3CCCCC3)CC2=O)cc1 (stereo unspecified)	none (no result: Giardia FBPA inh, RE007 growth inh, LmPK inhibitor, Shiga toxin inh, CHX counter)
O=c1[nH]c(/C=C/c2ccccc2Cl)nc2ccccc12	Shiga toxin inh 106, CHX counter 40
O=C(COc1cccc(Oc2ccccc2)c1)Nc1ncccn1	Shiga toxin inh 29.3, CHX counter 13.8
Nc1[nH]nc2c1NN(c1ccc(Cl)cc1Cl)N2	Shiga toxin inh 83, CHX counter 48
O=C(Nc1cccc(O)c1)c1cccc(C(=O)Nc2cccc(O)c2)c1	none
CC(C)(C)OC(=O)N[C@@H](Cc1ccccc1)c1nnc(S(=O)(=O)Cc2ccccc2)o1	none (no result: RE007 growth inh, TbPYK inhibitor)
CCn1c(/C=C/c2c(C)[nH]c3ccccc23)nc2ccccc2c1=O	none
c1ccc2c(-n3cccn3)cccc2c1	Shiga toxin inh 83, CHX counter 36
O=C(Nc1ccccc1F)OC1CN2CCC1CC2 (stereo unspecified)	none
CC(C)C[C@@H](CC(=O)N[C@@H](CCC(=O)O)CC(=O)O)NC(=O)[C@@H]1CNCC[C@H]1NC(=O)C[C@@H](NC(=O)C[C@H](Cc1ccccc1)NC(=O)[C@@H]1CCCC[C@H]1N)C(C)C	none (no result: RE007 growth inh, LmPK inhibitor, Shiga toxin inh, CHX counter, TbPYK inhibitor)
CCCC(=O)n1nc(-c2ccc(Cl)cc2)nc1SC	Shiga toxin inh 67, CHX counter 23
COc1cc(/C=C2\C=CC(=O)O2)cc(OC)c1	CHX counter 18
COc1ccccc1CC(=O)Nc1ccc2c(C)cc(=O)oc2c1	none
COc1ccc(NC(=O)N2CC[C@@]3(CCCN(C(=O)c4ccc(OC)cc4)C3)C2)cc1	none (no result: RE007 growth inh, LmPK inhibitor, Shiga toxin inh, CHX counter)
COc1ccc(OC)c(C(=O)COC(=O)c2ccccc2O)c1	Shiga toxin inh 110, CHX counter 16 (no result: TbPYK inhibitor)
CCOc1ccc2nc(N3CCCCCC3)sc2c1	Shiga toxin inh 102, CHX counter 57
O=C(Nc1ccc(F)cc1)[C@H](CSCc1ccccc1)N1Cc2ccccc2C1=O	none (no result: Giardia FBPA inh, RE007 growth inh, LmPK inhibitor, Shiga toxin inh, CHX counter)
Cc1cccc(C)c1NC(=O)Cn1c(SCC(=O)NCc2ccccc2)nc2ccccc21	none (no result: Giardia FBPA inh, RE007 growth inh, LmPK inhibitor, Shiga toxin inh, CHX counter)
CCOC(=O)C1CCN(c2cc(C)nc3c(-c4ccccc4OC)c(C)nn23)CC1	none (no result: Giardia FBPA inh, RE007 growth inh, LmPK inhibitor, Shiga toxin inh, CHX counter)
COc1ccccc1C(=O)Nc1c(C(=O)Nc2ccccc2F)oc2ccccc12	none (no result: Giardia FBPA inh, RE007 growth inh, LmPK inhibitor, Shiga toxin inh, CHX counter)
CCN(CC)Cc1c(O)ccc2c1O/C(=C\C=C\c1ccccc1)C2=O	Shiga toxin inh 106, CHX counter 16
COC(=O)[C@@H]1CCCN1C(=O)CCc1nnc(CCc2c[nH]c3ccccc23)o1	Shiga toxin inh 48, CHX counter 47
CCCn1cc(S(=O)(=O)c2ccccc2)c(=O)c2cc(F)c(N3CCCCCC3)cc21	none (no result: Giardia FBPA inh, RE007 growth inh, LmPK inhibitor, Shiga toxin inh, CHX counter)
Cc1ccc(CNC(=O)Cn2c(=O)n(Cc3ccccc3)c(=O)c3c2c2cc(C)ccc2n3C)cc1	none (no result: Giardia FBPA inh, RE007 growth inh, LmPK inhibitor, Shiga toxin inh, CHX counter)
O=C(CSc1nc2c([nH]c3ccccc32)c(=O)n1-c1ccccc1)NCc1ccc(F)cc1	none (no result: Giardia FBPA inh, RE007 growth inh, LmPK inhibitor, Shiga toxin inh, CHX counter)
Cc1ccc(NC(=O)Cn2c(=O)n(CCCCC(=O)NCCc3ccc(Cl)cc3)c(=O)c3ccccc32)cc1	none (no result: Giardia FBPA inh, RE007 growth inh, LmPK inhibitor, Shiga toxin inh, CHX counter)
COc1ccc2oc(=O)c(-c3nc(-c4cccs4)no3)cc2c1	none (no result: Giardia FBPA inh, RE007 growth inh, LmPK inhibitor, Shiga toxin inh, CHX counter)
CN(C(=O)C=Cc1ccco1)c1ccccc1	none (no result: Giardia FBPA inh, LmPK inhibitor, Shiga toxin inh, CHX counter)
Cc1ccccc1CS(=O)(=O)c1nnc([C@H](Cc2ccccc2)NC(=O)OC(C)(C)C)o1	CHX counter 40
O=C(NCCSc1ccccc1)c1cccnc1	Shiga toxin inh 83, CHX counter 49
CCOC(=O)C1CCCCN1C(=O)c1oc2c(Cl)cc(C)cc2c1C (stereo unspecified)	Shiga toxin inh 117.6, CHX counter 45.6
CSc1nnc(N2C(=O)C(O)=C(C(=O)c3ccco3)C2c2ccc(F)cc2)s1 (stereo unspecified)	CHX counter 28.2 (no result: Giardia FBPA inh)
CCOc1ccc(NC(=O)CSc2ncc(S(=O)(=O)c3ccc(F)c(C)c3)c(=O)[nH]2)cc1	none (no result: Giardia FBPA inh, RE007 growth inh, LmPK inhibitor, Shiga toxin inh, CHX counter)
COc1ccc(CCn2c(-c3ccco3)nc3nc4ccccc4nc32)cc1	Shiga toxin inh 42.8
Cc1cccc(Nc2nc(N)nc(CSC(=S)N3CCOCC3)n2)c1	none
O=C(c1ccc(CS(=O)(=O)c2c(Cl)cccc2Cl)o1)N1CCN(c2ccccc2)CC1	none (no result: Giardia FBPA inh, RE007 growth inh, LmPK inhibitor, Shiga toxin inh, CHX counter)
Cc1cc(C(=O)CSc2n[nH]c(N)n2)c(C)n1C1CC1	none
CCOc1ccc(CN(C(=O)c2cc3ccccc3oc2=O)C2CC2)cc1	none

Screening data (PubChem)
